# High-throughput results as filed in PubChem BioAssay.
# Hits are enriched below; roughly 19% of the tested compounds scored in any of these assays.
# HT1080 IDH1KD tx = toxicity to HT-1080 IDH1 knockdown cells (counter line); hit rate 2% among 360,000; Potency, µM (top dose mostly 46.1 µM), inactives show at the highest dose activity, negative = toxicity, most hits filed as cytotoxic; HT-1080 IDH1 knockdown viability, ATP luminescence, 48 h;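 note: potency is the fitted concentration of half-maximal effect; 0% = DMSO wells and -100% = cell-free medium wells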
#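 Assay cells: HT-1080 with IDH1 knockdown, 750 per well, RPMI/5% FBS. Exposure: 48 h at 37 °C following 2 h pre-incubation. Read: CellTiter-Glo luminescence; fitted concentration-response, curve class assigned.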
# DT40 TDP1 no CPT = qHTS for Inhibitors of human tyrosyl-DNA phosphodiesterase 1 (TDP1): qHTS in cells in absence of CPT; DT40 Tdp1-/- hTDP1 cells, no CPT, ATP luminescence, 48 h; Potency, µM (highest dose often 46.2 µM), for the others: at the top dose activity change, negative = growth inhibition, actives largely listed as inhibitors; hit rate 15% among 420,000; AID 686978, 2013; note: potency is the fitted concentration of half-maximal effect; nearly all actives have a fitted effect of over 55% in size
#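 Chicken DT40 Tdp1-/- cells complemented with human TDP1, screened without camptothecin (DMSO vehicle only), 400 cells/well. Compounds pin-transferred, cells incubated at 37 °C for at least 48 hr. Growth read as ATP-dependent luminescence (CellTiter-Glo, 30 min at RT).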
# ELG1 repair inh = inhibitors of ELG1-dependent DNA repair in HEK293T cells; HEK293T ELG1-luciferase reporter, luminescence, 16 h; DNA damage induced by 5-fluorouridine; Potency, µM (highest dose often 46.1 µM), for the others: at the top dose activity change, negative = inhibition, actives largely listed as inhibitors; hit rate 2.3% among 330,000; note: potency is the fitted concentration of half-maximal effect; nearly all actives have a fitted effect of over 55% in size
#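 Quantitative HTS, concentration-response format. 2,000 cells/well co-treated with 5-fluorouridine and compound, 16 hr in 5% CO2 at 37 °C; ONE-Glo luminescence read after 30 min.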
# HT1080-NT tox = kills 2HG-producing HT-1080-NT fibrosarcoma cells | HT-1080-NT fibrosarcoma viability, CellTiter-Glo ATP luminescence, 48 h | Potency, µM (series often up to 46.1 µM), without a hit: at the top dose activity, negative = less viability, actives largely listed as cytotoxic | hit rate 1.6% among 360,000;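 note: NT is the 2HG producing partner of a matched IDH1 knockdown line; potency is the fitted concentration of half-maximal effect; 0% = DMSO-treated cells and -100% = media-only wells without cells; nearly all actives have a fitted effect of over 55% in size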
#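 A 48-hour cytotoxicity screen used HT-1080-NT cells plated 2 hours before compound delivery. ATP-based CellTiter-Glo luminescence measured viability, normalized to DMSO and no-cell controls.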
# IL-1B inflam inh = inhibitors of inflammasome signaling (IL-1 beta secretion); activity change, % at 57.5 µM; THP-1 LPS/ATP IL-1B secretion, AlphaLISA, 16 h; active compounds read low; hit rate 4.7% among 360,000; in the data active = activity change below about -50%; inconclusive = mostly about -30% to -49%
#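 Secreted IL-1B measured by AlphaLISA bead assay after 16 h compound exposure of THP-1 cells; compounds (final up to 57.5 uM) added 1 h before LPS (250 ng/mL) and ATP (1.25 mM) stimulation; lower signal means less secretion.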
# TDP1 cell CPT = growth inhibition of DT40 Tdp1-/-;hTDP1 cells with camptothecin (screen for TDP1 inhibitors); AID 686979; chicken DT40 Tdp1-/-;hTDP1 cells + 20 nM CPT, ATP luminescence, 48 h; Potency, µM (doses to about 46.2 µM), inactives show at the top dose activity change, negative = growth inhibition, actives largely listed as inhibitors; hit rate 12% among 420,000; note: potency is the fitted concentration of half-maximal effect; nearly all actives have a fitted effect of over 55% in size
#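 Chicken DT40 Tdp1-/- cells complemented with human TDP1, 400 cells/well, exposed to compounds plus 20 nM camptothecin for at least 48 h at 37 C; viability read as ATP content by CellTiter-Glo luminescence.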
# Numbers without * were called inactive; ? = inconclusive; . = no result given; [ ] = dose if it differs, or a comment. Unless noted, calls come from the whole dose curve; as a rule, active = well fitted curve in the direction sought with a large enough effect; inconclusive = small, poorly fitted or top-dose-only effect, or another doubt; inactive = no such curve, though single readings can be large; an effect the other way counts as inactive or inconclusive. Unless noted, % is set by controls: 0 for no effect and ±100 for the full control effect.
SMILES,HT1080 IDH1KD tx,DT40 TDP1 no CPT,ELG1 repair inh,HT1080-NT tox,IL-1B inflam inh,TDP1 cell CPT
O=c1c(Cc2ccc(Cl)cc2)c(O)ccn1Cc1cccs1,-16.9%,9.0%,2.0%,-9.6%,-4.9,-4.3%
COc1ccc(-c2nc(CCNC(=O)c3ccccc3)cs2)cc1OC,.,23.1µM*,.,.,.,23.1µM*
Cc1cc(C)c2c(CN3CCN(C/C=C/c4ccccc4)CC3)cc(=O)oc2c1,?,?,?,?,?,29.1µM*
COC(=O)c1cccc(-n2sc3ccccc3c2=O)c1,-17.6%,3.26µM*,?,-21.2%,-100.7*,2.06µM*
CCN(CC)c1ccc(NC(=O)c2cccc(C)c2OC)c(C)c1,?,11.2µM*,?,?,-22.2,12.6µM*
C=CCc1cc(/C=C2/NC(=S)NC2=O)cc(OC)c1O,-26.7%,20.6µM*,31.3%,-7.6%,-27.7,14.6µM*
N#CCCn1c(=O)c(-c2ccc(Cl)cc2)nc2cnc(Nc3ccccc3)nc21,.,-4.9%,.,.,.,?
O=C(c1cnccn1)N1CCC[C@@]2(CCN(c3ccccn3)C2)C1,.,-17.8%,.,.,.,12.5%
CCc1ccccc1NC(=O)CNC(=O)CCc1nc2sc3c(c2c(=O)[nH]1)CCCC3,1.8%,0.6%,?,-2.6%,17.4,-16.0%
COc1ccc(CN(C(=O)c2ccc3c(c2)OCCO3)C(C(=O)NC2CCCCC2)c2ccc3ncccc3c2)cc1 (stereo not drawn),4.8%[9.24 µM],18.4µM*,-18.8%,-29.6%,12.8,?
Cc1nc2ccc(S(=O)(=O)NCC(=O)N3CCN(c4ccccc4)CC3)cc2s1,-9.1%,?,23.1µM*,-2.3%,-5.8,?
CC(NC(=O)COC(=O)c1ccco1)c1ccccc1 (stereo not drawn),-1.1%,-4.7%,6.4%,-4.3%,0.2,-7.0%
CCOP(=O)(OCC)C(NC(=O)Nc1ccc(Cl)cc1)c1ccccc1 (stereo not drawn),1.2%,-28.6%,0.4%,4.6%,6.2,-5.8%
COc1ccc(C(C(=O)NC2CCCC2)N(C(=O)c2snc(C(N)=O)c2N)c2ccccc2OC)cc1OC (stereo not drawn),6.9%,-9.2%,0.3%,11.6%,-9.0,-27.6%
CC(=O)Oc1ccc(CC(C(=O)O)N2C(=O)c3ccccc3C2=O)cc1 (stereo not drawn),3.0%,-2.3%,8.5%,7.3%,45.7,5.5%
Cc1nn(Cc2ccccc2)c(Cl)c1C(=O)OCC(=O)NC(=O)NC12CC3CC(CC(C3)C1)C2,-28.1%,?,-20.9%,-27.5%,?,?
COc1ccc(NC(=O)CSc2nc(C)cs2)cc1OC,1.8%,-29.7%,-0.1%,-0.9%,6.7,-9.3%
Cc1cc2cc(CN(Cc3cccs3)C(=S)NCc3ccco3)c(=O)[nH]c2cc1C,-5.4%,?,20.6µM*,-4.3%,-7.2,?
CCCCCc1nnc(NC(=O)c2cccc(S(=O)(=O)N3CCOCC3)c2)s1,-2.3%,-40.1%,-19.1%,-2.7%,48.4,-16.7%
COc1ccc(S(=O)(=O)N2CCC(C(=O)Nc3ccc(S(=O)(=O)N4CCCC4)cc3)CC2)cc1OC,-6.3%,29.1µM*,-24.1%,-12.5%,-12.1,?
Cc1sc2ncnc(Nc3ccc(N4CCOCC4)cc3)c2c1-c1ccccc1,-3.3%,?,?,1.9%,-6.0,16.4µM*
COc1ccc(/C=N/NC(=O)c2ccc3ccccc3c2)cc1OS(=O)(=O)c1ccc(NC(C)=O)cc1,?,3.66µM*,?,6.31µM*,-12.5,4.61µM*
CC(=O)c1c(C)[nH]c(C(=O)COc2ccc3ccc(=O)oc3c2)c1C,-8.0%,?,?,-2.4%,-10.2,?
